Data on 107 molecules can be found in PubChem BioAssay AID504832 (National Center for Advancing Translational Sciences (NCATS), 2011).

In all, about 310,000 compounds went through this assay and about 18,000 (5.8%) were called active. Entries that show only a call come without a potency. Roughly 22% stayed inconclusive and do not appear here. This is one part of a sample in which actives are shown more often than they occur. Values without a mark were called inactive. Calls come from the whole dose curve; as a rule, active = well fitted inhibition curve with a large enough effect; inconclusive = small, poorly fitted or top-dose-only effect, or another doubt; inactive = no such curve, though single readings can be large or run the other way.
Potency is the fitted concentration of half-maximal effect.

This experiment in a line: Primary qHTS for delayed death inhibitors of the malarial parasite plastid, 48 hour incubation. The note with it: P. falciparum luciferase growth in erythrocytes; series mostly up to 28.7 µM. Put shortly: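 A one-generation exposure of luciferase-tagged malaria parasites in RPMI 1640/Albumax erythrocyte culture, 37 C and 5% CO2. Inhibition is inferred from decreased luminescence after adding detection reagent.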
In general terms: Quantitative high-throughput screening tests each substance at several concentrations.
For `CC1(C)NC(=O)N(CC(=O)N2CCN(S(=O)(=O)c3ccccc3F)CC2)C1=O`, the Potency entry was “inactive”.
The same measure, in the same setting: in the case of `O=C(/C=C/c1ccccc1[N+](=O)[O-])OCC(=O)N1CCCC1` it was “inactive”.
With `CC(Oc1cc2oc(=O)c3c(c2cc1Cl)CCCC3)C(=O)NCc1ccncc1` (configuration not stated), the Potency entry is “inactive”.
The same measure, in the same setting: the result for `O=C1CC(c2ccccc2)C(=O)N1c1cccc(O)c1` (configuration not stated) reads “inactive”.
With `CN(C)CCN(Cc1ccccc1)S(=O)(=O)c1csc(C(N)=O)c1`, the Potency result was “inactive”.
`N#CC1(NC(=O)COC(=O)Cc2n[nH]c(=O)c3ccccc23)CCCCC1`: the Potency result is “inactive”.
Regarding `CC1Cc2ccccc2N1S(=O)(=O)c1ccc(Cl)nc1` (configuration not stated), the Potency result is “inactive”.
On to `CCc1ccccc1OCC(=O)Nc1ccc(C)c(S(=O)(=O)N2CCCCCC2)c1`, for which the Potency is 10.4 µM (active).
`O=C(O)CN1CCN(C(c2ccccc2)c2ccccc2)CC1`: the Potency result was “inactive”.
As to `CC(C)Nc1ncnc2c1nnn2Cc1ccccc1`, the Potency result was “inactive”.
Same read-out and setting: in the case of `COC(=O)c1cc(S(=O)(=O)NCC2CCN(Cc3ccc(Cl)cc3)CC2)cn1C` it was “inactive”.
Consider `Cc1ccc(NS(=O)(=O)c2ccc3c(c2)NC(=O)CO3)cc1`, for which the Potency entry is “inactive”.
On to `CC1CCC(NS(=O)(=O)c2ccc3c(c2)CC(=O)N3)CC1` (configuration not stated), for which the Potency entry is “inactive”.
With `O=C(COC(=O)Cc1ccc(F)cc1)Nc1cc(S(=O)(=O)N2CCOCC2)ccc1N1CCCC1`, the Potency result was “inactive”.
For the molecule `O=C(Nc1cccc(F)c1)NC1CCCc2ccccc21` (configuration not stated), the Potency result was “inactive”.
Consider `CCN1CCCC1Cn1cnc2c([nH]c3cc(OC)ccc32)c1=O` (configuration not stated), for which the Potency entry was “inactive”.
The same measure, in the same setting: the result for `COc1cccc(N(C(=O)CNC(=O)c2ccco2)C(C(=O)NC2CCCCC2)c2cccnc2)c1` (configuration not stated) reads “inactive”; that for `CCN(CC)CCC(c1cc(OC)c(OC)c(OC)c1)c1c(OC)cc(OC)c2c(-c3ccccc3)cc(=O)oc12` (configuration not stated), 3.29 µM (active).
Turning to `O=C(CSc1nnc2c(n1)[nH]c1ccccc12)NC1CCCCC1`, the Potency entry was “inactive”.
As to `CNC(=O)C1CC(=O)N(c2ccc(OCC(=O)Nc3ccccc3C)cc2)C1` (configuration not stated), the Potency entry is “inactive”.
Same read-out and setting: the result for `CN1CCN(C(=O)c2ccccc2NC(=O)COc2ccccc2Cl)CC1` reads “inactive”; that for `Fc1cc(Br)ccc1NC(=S)Nc1cccnc1`, “inactive”; that for `CC(C)c1nnc(NC(=O)COC(=O)/C=C/c2ccc([N+](=O)[O-])cc2)s1`, “inactive”.
With `Cc1cccc(NC(=O)Nc2cccc(Oc3c(F)c(F)c(F)c(F)c3F)c2)c1`, the Potency is 4.15 µM (active).
In the case of `COc1ccc(CCNS(=O)(=O)c2cccc([N+](=O)[O-])c2)cc1`, the Potency entry is “inactive”.
For `O=C(NCc1ccco1)c1cc(-c2cccnc2)nc2ccc(Cl)cc12`, the Potency is 10.4 µM (active).
With `CCC(=O)Nc1ccc(C(=O)NNC(=O)c2ccc(Cl)cc2)cc1`, the Potency entry is “inactive”.
Regarding `CC(=O)Nc1ccc(SC[C@H](Cc2ccccc2)N2CC[C@@H](C)CCC2=O)cc1`, the Potency was 6.57 µM (active).
As for `O=C(CCn1nnc2ccccc21)OCC(=O)c1ccc([N+](=O)[O-])cc1`, the Potency entry was “inactive”.
On the same count and under the same terms, in the case of `COc1ccc(C(=O)NC(=S)N2CCNC(=O)C2CC(=O)OC(C)C)cc1` (configuration not stated) it was “inactive”.
As to `CCC(C)(C)n1nnnc1C(c1ccccc1OC)N1CCSCC1` (configuration not stated), the Potency is 11.7 µM (active).
For `CCN(CC)CCNCc1ccc(OCc2ccc(Cl)nc2)c(OC)c1`, the Potency is 10.4 µM (active).
As for `COc1ccccc1N1CC(C(=O)Nc2nnc(SCC(=O)NCC3CCCO3)s2)CC1=O` (configuration not stated), the Potency result is “inactive”.
The same measure, in the same setting: in the case of `Cc1coc2c(O)cc3c(c12)OC1(N2CCCCC2)C(=O)NCCCC31` (configuration not stated) it was 11.7 µM (active); in that of `CC(C)=CCN1CCN(Cc2cc3ccccc3[nH]2)CC1CCO` (configuration not stated), “inactive”; in that of `CCOC(=O)c1c(NC(=O)CCC(=O)NCc2ccco2)sc2c1CCCC2`, “inactive”.
On to `CCc1noc(C)c1C(=O)Oc1ccc(N(C)S(=O)(=O)c2ccc(C)c(C)c2)cc1`, for which the Potency entry was “inactive”.
The same measure, in the same setting: in the case of `COc1ccc(OC)c(C2C3=C(N=c4s/c(=C\c5cccc(O)c5)c(=O)n42)c2ccccc2CC3)c1` (configuration not stated) it was 5.86 µM (active); in that of `O=C(Cc1ccc(Cl)cc1)NC1CCS(=O)(=O)C1` (configuration not stated), “inactive”.
In the case of `CC(=O)Nc1ccc(NC(=O)CSc2nnc(C3CC3)n2-c2ccccc2)cc1`, the Potency result is “inactive”.
Consider `COc1ccc(CCn2c(-c3ccco3)nc3nc4ccccc4nc32)cc1OC`, for which the Potency result is “inactive”.
Turning to `Cc1nn(-c2ccccc2)c2c1c(C)c(CCC(=O)NCC1CCCO1)c(=O)n2C` (configuration not stated), the Potency entry is “inactive”.
Turning to `COc1ccccc1-n1c(C)nc2cc(C(=O)NCc3ccc4c(c3)OCO4)ccc21`, the Potency result was “inactive”.
With `CC(C)C(NC(=O)c1c(F)cccc1F)C(=O)NCc1ccncc1` (configuration not stated), the Potency result was “inactive”.
Take `COc1ccc(C(=O)/C=C/c2ccc(OC3CSC3)cc2)cc1`: the Potency entry was “inactive”.
Same read-out and setting: the result for `COc1ccc(NC(=O)Cn2ncn3c(cc4ccccc43)c2=O)c(OC)c1OC` reads 10.4 µM (active); that for `CCc1ccccc1NC(=O)NCCN1CCCCC1`, “inactive”.
Turning to `CC1CN(S(=O)(=O)c2cccc(C(F)(F)F)c2)CN1C(=O)N1CCOCC1` (configuration not stated), the Potency result is “inactive”.
As to `CCOC(=O)C1CCN(C(=O)C2CCCN(S(=O)(=O)c3ccc(OC)c(Cl)c3)C2)CC1` (configuration not stated), the Potency result is “inactive”.
Same read-out and setting: in the case of `CCOC(=O)Cc1csc(NC(=O)CSc2nc(C)cc(=O)[nH]2)n1` it was “inactive”.
Take `OC(CNCc1ccc2c(c1)OCO2)COc1ccccc1` (configuration not stated): the Potency was 3.29 µM (active).
Take `CC(=O)Nc1ccc(S(=O)(=O)NNC(=O)CCc2ccccc2)cc1`: the Potency result is “inactive”.
Take `Cc1nonc1NC(=O)c1ccccc1Br`: the Potency result was “inactive”.
The same measure, in the same setting: the result for `CC(=O)Nc1c2c(nn1-c1ccc(C)cc1C)CS(=O)C2` (configuration not stated) reads “inactive”.
Take `C=CCCN(Cc1ccccc1)S(=O)(=O)c1ccccc1Br`: the Potency result was “inactive”.
Same read-out and setting: the result for `Cc1onc(-c2ccccc2)c1C(=O)N1CCN(S(=O)(=O)c2ccccc2C(F)(F)F)CC1` reads “inactive”.
For the molecule `CC(=O)Oc1ccc(N(C(C)=O)S(=O)(=O)c2ccc3ccccc3c2)cc1Br`, the Potency entry was “inactive”.
Take `Cc1cccc(C)c1OCCN1CCOCC1`: the Potency entry is “inactive”.
As to `CC1(C)O[C@@H]2[C@H](O1)[C@@H](COS(=O)(=O)O)O[C@H]2n1ccc(=O)[nH]c1=O`, the Potency entry was “inactive”.
`COc1ccccc1N(C)C(=O)c1cc(S(=O)(=O)N2CCc3ccccc32)cn1C`: the Potency was 11.7 µM (active).
On to `O=C(Nc1ccc2cn[nH]c2c1)c1ccc(S(=O)(=O)N2CCOCC2)cc1`, for which the Potency entry is “inactive”.
As for `COc1ccc(S(=O)(=O)N2CCCC(C(=O)N3CCN(C)CC3)C2)cc1C` (configuration not stated), the Potency result was “inactive”.
For the molecule `CCCc1c(C(=O)N/N=C(\C)CCc2ccc(OC)cc2)nnn1-c1nonc1N`, the Potency result was “inactive”.
For `Cc1cc(C)cc(NS(=O)(=O)Cc2ccccc2)c1`, the Potency entry is “inactive”.
As to `COc1c(C)cccc1C(=O)Nc1cc(Cl)ccc1N1CCOCC1`, the Potency result was “inactive”.
Still for that read-out and setting: in the case of `NC(=O)CCN1CCN(S(=O)(=O)/C=C/c2ccccc2)CC1` it was “inactive”.
For the molecule `COc1ccc(CCNC(=O)c2nnc(CS(=O)(=O)c3ccccc3)o2)cc1OC`, the Potency is 2.33 µM (active).
For `CSc1nc2ccccc2c(=O)n1Cc1ccc(F)cc1`, the Potency entry is “inactive”.
`C=CCc1ccccc1OCC(O)CN1CCN(CCO)CC1` (configuration not stated): the Potency result was “inactive”.
Regarding `O=C(NCCc1ccc(F)cc1)c1ccc2nccnc2c1`, the Potency entry is “inactive”.
For the molecule `CN(C)CCCn1c(SCc2ccc(Cl)cc2)nnc1-c1ccncc1`, the Potency result is “inactive”.
In the case of `CC(C)Oc1ccc(CCc2n[nH]c(=S)n2Cc2ccccc2)cc1`, the Potency was 2.08 µM (active).
Same read-out and setting: the result for `CC1CCN(S(=O)(=O)c2ccc3c(c2)n(C)c(=O)n3C)CC1` reads “inactive”; that for `CCC(C)(NC(=O)c1ccccn1)C(=O)NC1CCCCC1` (configuration not stated), “inactive”; that for `CN(C)C(=O)N=NC(=O)N(C)C`, “inactive”.
On the same count and under the same terms, in the case of `Cc1ccc(N(Cc2ccccc2O)C(=O)c2ccccc2F)cc1` it was 9.28 µM (active).
Still for that read-out and setting: the result for `CCOc1ccc(OCCSc2nc3ccccc3n2CC(=O)O)cc1` reads “inactive”; that for `O=C1C(=O)N(CCCO)C(c2ccccc2)/C1=C(\O)c1ccc(Br)cc1` (configuration not stated), “inactive”.
On to `Cc1ccc(C(=O)O/N=C(\N)c2ccccn2)cc1Cl`, for which the Potency result is “inactive”.
As for `Cc1ccc(S(=O)(=O)N(CC(=O)NCc2ccco2)c2ccccc2C)cc1`, the Potency result was “inactive”.
As for `CCc1ccc(C(=O)COC(=O)c2ccco2)cc1`, the Potency result is “inactive”.
As to `COc1ccc(C(=O)CCC(=O)Nc2ccc(Cl)cc2)cc1`, the Potency result was “inactive”.
On to `CCC(C)[C@H](NC(=O)N1c2ccccc2NC(=O)[C@@H]1C(C)C)C(=O)N[C@@H](Cc1ccccc1)C(=O)O` (some centres not stated), for which the Potency entry was “inactive”.
As for `COc1cc(OC)c(NC(=O)c2ccc(Br)o2)cc1Cl`, the Potency is 8.28 µM (active).
As for `Cc1nn(C)c(Cl)c1CN1CCC(Oc2ccc(C(=O)N3CCCC3)cc2)CC1`, the Potency result is “inactive”.
Take `Cc1ccn2c(=O)c(NC(=O)c3cccc4ccccc34)c(C)nc2c1`: the Potency result was “inactive”.
On to `COc1cccc(N(Cc2nnc3n2CCCCC3)C(=O)Nc2ccccc2F)c1`, for which the Potency entry was “inactive”.
Turning to `CC[C@@H](C)[C@H](NC(=O)CCc1c(C)c2cc3c4c(oc3c(C)c2oc1=O)CCCC4)C(=O)O`, the Potency entry is “inactive”.
For `COCCn1cnc2c1c(=O)n(CC(=O)NN)c(=O)n2Cc1ccccc1`, the Potency entry was “inactive”.
Consider `COCCN(C(=O)CSCc1ccc(C)cc1)c1c(N)n(CC(C)C)c(=O)[nH]c1=O`, for which the Potency result was “inactive”.
Turning to `Cc1cc(C)cc(Oc2nc3c(C)cccn3c(=O)c2/C=C(\C#N)C(=O)NC2CCS(=O)(=O)C2)c1` (configuration not stated), the Potency was 13.1 µM (active).
On to `C#CCOc1ccccc1/C=C1/C(=O)ON=C1C`, for which the activity change, negative = inhibition was -13.9% [at 0.00184 µM].
Take `CC1CCCCN1C(=S)NCc1ccccc1` (configuration not stated): the Potency result was “inactive”.
As to `CCOC(=O)C1=C(C)NC(=O)N(C(C)=O)C1c1ccc(Cl)cc1` (configuration not stated), the Potency is 5.22 µM (active).
`Cc1ccc(S(=O)(=O)N(C)CC(=O)NC2CCCC2)cc1`: the Potency result was “inactive”.
For `CC(C)OC(=O)c1ccc(COc2ccc3ccc(=O)oc3c2)o1`, the Potency entry was “inactive”.
The same measure, in the same setting: the result for `COc1ccc(-n2cc(CNC3CCOCC3)c(-c3cccc(F)c3)n2)cc1` reads 11.7 µM (active); that for `CCS(=O)(=O)Nc1cccc(-c2cc(-c3ccccc3)c3cc(C)ccc3n2)c1`, “inactive”; that for `CCOC(=O)c1c(NC(=S)NC(=O)c2ccco2)sc2c1CCCC2`, “inactive”.
Take `O=S(=O)(c1ccc(F)cc1)N1CCN(Cc2ccccc2C(F)(F)F)CC1`: the Potency entry was “inactive”.
For `CCCCCCSc1ccc([C@@H]2[C@@H]3C(=O)N(CC)C(=O)[C@@H]3[C@]3(C(=O)OC)CCCCN23)cc1OC`, the Potency was 1.85 µM (active).
As to `O=C(Nc1ccc(NC(=O)c2ccccc2F)cc1)c1ccccc1F`, the Potency entry is “inactive”.
With `COc1cc([N+](=O)[O-])cc([N+](=O)[O-])c1NC(=O)N1CCOCC1`, the Potency entry is “inactive”.
Take `COc1ccc(C2/C(=C(/O)c3ccccc3)C(=O)C(=O)N2C)c(OC)c1` (configuration not stated): the Potency entry was “inactive”.
Take `O=C(CCNS(=O)(=O)c1ccccc1C(F)(F)F)Nc1ccncc1`: the Potency entry was “inactive”.
Turning to `CCc1nc(Nc2ccc(NC(C)=O)cc2)c2oc3ccccc3c2n1`, the Potency result is “inactive”.
On the same count and under the same terms, the result for `CCCCCNC(=O)C1c2ccccc2Oc2ccccc21` reads “inactive”.
